Calls of active or inactive are those of the source. How the source made its calls: active means hit-call score of the fitted dose curve at least 0.9, where 1 is the maximum; inactive means score below 0.9.
Assays:
[1] = BSK_hDFCGF_SRB: Viability Assessment in the BioMAP Diversity Plus: hDFCGF Assay (AID 2283061); conditions: primary human foreskin fibroblasts;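 further: cells exposed to compound for 24 h before the read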
Procedure, shortened: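 Readout is SRB absorbance at 560 nm, reflecting total protein in parallel cultures of human foreskin fibroblasts harvested 24 h after chemical dosing. Activity was fitted bidirectionally relative to DMSO.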

[2] = read-out: TIMP metallopeptidase inhibitor 1 (TIMP1), TIMP1 (gene 7076); test: BSK_hDFCGF_TIMP1: BioMAP Diversity Plus: hDFCGF Assay for TIMP metallopeptidase inhibitor 1 (TIMP1) Biomarker Activity (AID 2283062); conditions: primary human foreskin fibroblasts; actives raise or lower the signal
Procedure, shortened: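 Human skin fibroblasts (primary), hDFCGF system; compound exposure 24 h; TIMP-1 by ELISA; bidirectional fit vs DMSO negative control; overt cytotoxicity by SRB in parallel wells.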

[3] = read-out: Monokine induced gamma interferon (MIG), CXCL9 (gene 4283); test: BSK_hDFCGF_MIG: BioMAP Diversity Plus: hDFCGF Assay for Monokine induced gamma interferon (MIG) Biomarker Activity (AID 2283063); conditions: primary human foreskin fibroblasts; actives raise or lower the signal
Procedure, shortened: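 Chemicals were added to primary human foreskin fibroblast cultures, which were sampled 24 h later. MIG levels were then quantified by ELISA and responses fitted in both directions relative to DMSO.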

[4] = read-out: Matrix Metallopeptidase 1 (MMP1), MMP1 (gene 4312); test: BSK_hDFCGF_MMP1: BioMAP Diversity Plus: hDFCGF Assay for Matrix Metallopeptidase 1 (MMP1) Biomarker Activity (AID 2283064); conditions: primary human foreskin fibroblasts; actives raise or lower the signal
Procedure, shortened: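 hDFCGF primary fibroblasts (human foreskin); chemical added; 24 h; MMP1 by ELISA; bidirectional fit vs DMSO.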

[5] = read-out: Vascular cell adhesion molecule 1 (VCAM1), VCAM1 (gene 7412); test: BSK_hDFCGF_VCAM1: BioMAP Diversity Plus: hDFCGF Assay for Vascular cell adhesion molecule 1 (VCAM1) Biomarker Activity (AID 2283065); conditions: primary human foreskin fibroblasts; actives raise or lower the signal;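 on AC50: VCAM-1 protein level quantified by ELISA after 24 h chemical exposure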
Procedure, shortened: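 Human foreskin fibroblast primary cells, chemical exposure 24 h; VCAM-1 by ELISA; bidirectional fit, DMSO = negative control/baseline.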

[6] = read-out: Plasminogen activator inhibitor-1 (PAI1), SERPINE1 (gene 5054); test: BSK_hDFCGF_PAI1: BioMAP Diversity Plus: hDFCGF Assay for Plasminogen activator inhibitor-1 (PAI1) Biomarker Activity (AID 2283066); conditions: primary human foreskin fibroblasts; actives raise or lower the signal
Procedure, shortened: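 Human foreskin fibroblast primary cells, 24 h chemical exposure; PAI-1 measured by ELISA. Bidirectional fitting relative to DMSO; parallel cultures stained with SRB for total protein to flag overt cytotoxicity.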

[7] = read-out: Intercellular Adhesion Molecule 1 (ICAM1), ICAM1 (gene 3383); test: BSK_KF3CT_ICAM1: BioMAP Diversity Plus: KF3CT Assay for Intercellular Adhesion Molecule 1 (ICAM1) Biomarker Activity (AID 2283067); conditions: primary human keratinocytes with fibroblasts; actives raise or lower the signal
Procedure, shortened: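 ICAM-1 levels are measured by ELISA 24 h after dosing a primary human co-culture of keratinocytes and foreskin fibroblasts. Activity in either direction is fitted relative to DMSO vehicle.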

[8] = read-out: Interferon-gamma inducible Protein 10 (IP10), CXCL10 (gene 3627); test: BSK_KF3CT_IP10: BioMAP Diversity Plus: KF3CT Assay for Interferon-gamma inducible Protein 10 (IP10) Biomarker Activity (AID 2283068); conditions: primary human keratinocytes with fibroblasts; actives raise or lower the signal
Procedure, shortened: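 Signal is secreted/surface IP-10 by ELISA in a human primary skin co-culture of keratinocytes and foreskin fibroblasts, taken 24 h post-dosing; DMSO served as negative control.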

[9] = BSK_KF3CT_SRB: Viability Assessment in the BioMAP Diversity Plus: KF3CT Assay (AID 2283069); conditions: primary human keratinocytes with fibroblasts;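 further: total protein by sulforhodamine B staining as a cytotoxicity measure; read 24 h after compound addition; fitted for both signal gain and loss against DMSO baseline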
Procedure, shortened: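 Keratinocytes co-cultured with foreskin fibroblasts (human primary); chemical added, 24 h; fix 10% TCA, stain 0.1% SRB, A560. Bidirectional fit vs DMSO.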

[10] = read-out: Interleukin-1 alpha (IL1a), IL1A (gene 3552); test: BSK_KF3CT_IL1a: BioMAP Diversity Plus: KF3CT Assay for Interleukin-1 alpha (IL1a) Biomarker Activity (AID 2283070); conditions: primary human keratinocytes with fibroblasts; actives raise or lower the signal
Procedure, shortened: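 Chemicals were dosed onto co-cultured human keratinocytes and foreskin fibroblasts, IL-1a was quantified by ELISA at 24 h, and activity was fitted in both directions relative to DMSO controls.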

[11] = read-out: TIMP metallopeptidase inhibitor 2 (TIMP2), TIMP2 (gene 7077); test: BSK_KF3CT_TIMP2: BioMAP Diversity Plus: KF3CT Assay for TIMP metallopeptidase inhibitor 2 (TIMP2) Biomarker Activity (AID 2283071); conditions: primary human keratinocytes with fibroblasts; actives raise or lower the signal
Procedure, shortened: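 Co-culture of human primary keratinocytes and foreskin fibroblasts, measured 24 h after chemical dosing. TIMP-2 quantified by ELISA and fitted in both directions relative to DMSO. Cytotoxicity checked in parallel cultures by SRB total-protein staining.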

[12] = read-out: Transforming growth factor beta 1 (TGFb1), TGFB1 (gene 7040); test: BSK_KF3CT_TGFb1: BioMAP Diversity Plus: KF3CT Assay for Transforming growth factor beta 1 (TGFb1) Biomarker Activity (AID 2283072); conditions: primary human keratinocytes with fibroblasts; actives raise or lower the signal
Procedure, shortened: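 Human keratinocyte/foreskin fibroblast co-culture; TGF-b1 measured by ELISA 24 h after dosing, fitted bidirectionally versus DMSO. Cytotoxicity checked in parallel cultures by total protein (SRB staining, 560 nm).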

[13] = read-out: C-C motif chemokine 2 (Homo sapiens) (UniProt P13500); test: BSK_KF3CT_MCP1: BioMAP Diversity Plus: KF3CT Assay for Monocyte Chemoattractant Protein 1 (MCP1/CCL2) Biomarker Activity (AID 2283073); conditions: primary human keratinocytes with fibroblasts; actives raise or lower the signal
Procedure, shortened: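 ELISA readout of MCP-1 after 24 h chemical dosing of a human skin primary co-culture of keratinocytes and foreskin fibroblasts. Activity was fitted in both directions against DMSO.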

[14] = read-out: Matrix Metallopeptidase 9 (MMP9), MMP9 (gene 4318); test: BSK_KF3CT_MMP9: BioMAP Diversity Plus: KF3CT Assay for Matrix Metallopeptidase 9 (MMP9) Biomarker Activity (AID 2283074); conditions: primary human keratinocytes with fibroblasts; actives raise or lower the signal;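 on AC50: MMP9 protein level quantified by ELISA in the co-culture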
Procedure, shortened: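 Human keratinocyte/foreskin fibroblast co-culture; compound added; 24 h; MMP-9 by ELISA; bidirectional fit vs DMSO baseline.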

[15] = read-out: urokinase plasminogen activator (uPA), PLAU (gene 5328); test: BSK_KF3CT_uPA: BioMAP Diversity Plus: KF3CT Assay for urokinase plasminogen activator (uPA) Biomarker Activity (AID 2283075); conditions: primary human keratinocytes with fibroblasts; actives raise or lower the signal
Procedure, shortened: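 ELISA readout of uPA, analyzed for signal gain or loss relative to DMSO, from a human primary keratinocyte–foreskin fibroblast co-culture measured 24 h after chemical treatment.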

[16] = read-out: CD40, CD40 (gene 958); test: BSK_LPS_CD40: BioMAP Diversity Plus: LPS Assay for CD40 Biomarker Activity (AID 2283076); conditions: primary human HUVEC with PBMC; actives raise or lower the signal
Procedure, shortened: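 Cells were dosed, incubated 24 h, then assayed for CD40 by ELISA. Gain or loss of signal was analysed relative to DMSO controls. The culture paired human umbilical vein endothelium with peripheral blood mononuclear cells.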

[17] = read-out: E-selectin (Homo sapiens) (UniProt P16581); test: BSK_LPS_Eselectin: BioMAP Diversity Plus: LPS Assay for Eselectin Biomarker Activity (AID 2283077); conditions: primary human HUVEC with PBMC; actives raise or lower the signal
Procedure, shortened: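 Primary human vascular co-culture (endothelium plus PBMC) was dosed with chemical, then E-selectin quantified by ELISA at 24 h. Endpoint values derive from bidirectional curve fitting relative to DMSO.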

[18] = read-out: Interleukin-8 (IL8), CXCL8 (gene 3576); test: BSK_LPS_IL8: BioMAP Diversity Plus: LPS Assay for Interleukin-8 (IL8) Biomarker Activity (AID 2283078); conditions: primary human HUVEC with PBMC; actives raise or lower the signal
Procedure, shortened: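 Readout is IL-8 by ELISA, taken 24 h after compounds were added to LPS-stimulated endothelial/PBMC co-cultures. Both increases and decreases relative to DMSO control were scored through bidirectional fitting.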

[19] = BSK_LPS_SRB: Viability Assessment in the BioMAP Diversity Plus: LPS Assay (AID 2283079); conditions: primary human HUVEC with PBMC;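 further: total protein by sulforhodamine B absorbance as a cytotoxicity measure; measured one day after compound addition; fitted in both directions against DMSO so loss or gain of signal counts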
Procedure, shortened: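 Readout is SRB absorbance at 560 nm (0.1% stain, TCA-fixed parallel cultures) as a total-protein cytotoxicity measure. Cells: primary human umbilical vein endothelium plus peripheral blood mononuclear cells, 24 h after chemical exposure; DMSO served as baseline.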

[20] = read-out: Interleukin-1 alpha (IL1a), IL1A (gene 3552); test: BSK_LPS_IL1a: BioMAP Diversity Plus: LPS Assay for Interleukin-1 alpha (IL1a) Biomarker Activity (AID 2283080); conditions: primary human HUVEC with PBMC; actives raise or lower the signal
Procedure, shortened: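 ELISA read-out of IL-1 alpha from a human primary vascular co-culture (endothelium plus PBMC) under LPS, sampled 24 hours post-dosing. Activity was fitted in both directions relative to DMSO controls.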

Measured: AC50

E-selectin (Homo sapiens), sequence (P16581 whole entry, looked up): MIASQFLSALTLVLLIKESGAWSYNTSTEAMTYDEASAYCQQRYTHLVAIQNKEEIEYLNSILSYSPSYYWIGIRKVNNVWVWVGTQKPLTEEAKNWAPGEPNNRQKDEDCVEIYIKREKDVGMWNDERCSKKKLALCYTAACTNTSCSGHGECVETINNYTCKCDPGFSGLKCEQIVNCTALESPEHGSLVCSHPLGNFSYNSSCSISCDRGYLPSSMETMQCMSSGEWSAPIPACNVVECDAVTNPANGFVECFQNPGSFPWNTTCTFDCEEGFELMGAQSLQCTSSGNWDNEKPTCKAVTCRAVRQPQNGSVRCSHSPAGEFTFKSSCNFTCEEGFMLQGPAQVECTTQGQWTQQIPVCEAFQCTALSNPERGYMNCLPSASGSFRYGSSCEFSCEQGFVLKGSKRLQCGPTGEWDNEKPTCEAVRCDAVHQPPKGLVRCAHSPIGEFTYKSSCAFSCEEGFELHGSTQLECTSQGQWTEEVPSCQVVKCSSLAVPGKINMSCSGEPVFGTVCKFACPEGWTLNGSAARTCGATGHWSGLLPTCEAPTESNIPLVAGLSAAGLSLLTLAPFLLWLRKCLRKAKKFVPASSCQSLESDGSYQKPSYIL

NC(=O)N(O)[C@@H]1C=C[C@H](Oc2cccc(Oc3ccc(F)cc3)c2)C1
active: [5] 8.65 µM | [8] 20 µM | [19] 3.97 µM
inactive: all other assays above

CN1CCN(c2ccccc2/C=C2\SCCN(c3ccc(Cl)c(Cl)c3)C2=O)CC1
active: [1] 28.3 µM | [2] 33.7 µM | [3] 39 µM | [4] 38 µM | [5] 31.8 µM | [6] 9.63 µM | [7] 31.8 µM | [8] 28.5 µM | [9] 30.8 µM | [10] 30.6 µM | [11] 28.1 µM | [12] 29.1 µM | [13] 32.4 µM | [14] 26.8 µM | [15] 30.1 µM | [16] 7.34 µM | [18] 20 µM | [19] 16.3 µM | [20] 20 µM
inactive: [17]

CCCCCCCCCCCCCCCS(=O)(=O)Oc1ccccc1
inactive: all assays above

CCCCCCCCC(=O)O
inactive: all assays above

CC(O)CO (stereo not drawn)
inactive: all assays above

CC(C)(C)c1cc(C(C)(C)C)c(O)c(C(C)(C)C)c1
active: [1] 32 µM | [2] 31.8 µM | [3] 33.5 µM | [4] 33.1 µM | [5] 31.5 µM | [6] 32.2 µM | [8] 32.8 µM | [14] 36.2 µM
inactive: all other assays above

Oc1cccc(O)c1
not listed: [12]
inactive: all other assays above

C#C[C@]1(O)CC[C@H]2[C@@H]3CCC4=CC(=O)CC[C@@H]4[C@H]3CC[C@@]21C
active: [17] 6.29 µM | [18] 4.87 µM | [19] 5.96 µM
inactive: all other assays above

Cc1oc(-c2ccccc2)nc1CCOc1ccc(C[C@H](Nc2ccccc2C(=O)c2ccccc2)C(=O)O)cc1
active: [1] 2.42 µM | [2] 3.99 µM | [3] 6.07 µM | [4] 2.05 µM | [5] 3.61 µM | [6] 2.79 µM | [7] 7.43 µM | [8] 2.86 µM | [9] 4.3 µM | [10] 8.87 µM | [11] 9.85 µM | [12] 7.38 µM | [13] 5.22 µM | [14] 6.66 µM | [15] 7.7 µM | [16] 30.2 µM | [17] 30.8 µM | [18] 29.1 µM | [19] 20.6 µM | [20] 20 µM

CCc1ccc(CCOc2ccc(CC3SC(=O)NC3=O)cc2)nc1 (stereo not drawn)
inactive: all assays above

CC[C@H](c1ccc(O)cc1)[C@@H](CC)c1ccc(O)cc1
active: [1] 30.4 µM | [3] 30.6 µM | [4] 31.2 µM | [6] 25 µM | [7] 32.9 µM | [8] 26.5 µM | [9] 32.5 µM | [10] 32 µM | [11] 31.6 µM | [12] 29.8 µM | [13] 32.7 µM | [14] 19.4 µM | [15] 35 µM | [16] 17.4 µM | [17] 33.8 µM | [18] 35.1 µM | [19] 31.5 µM | [20] 31.3 µM
inactive: [2]
